Measured values reported in PubChem BioAssay.
Values joined by “and” are separate entries in the source; they are usually repeats but may differ in a detail not shown here. Equal values may be shown once. Active and inactive are the calls of the source. Cut-off read from the data, not from the text of the source, unless noted: active = inhibition above about 80%; inactive = the rest.

Experiments:
[1] = LFS_MB_1R medulloblastoma cell growth inhibition, synergistic combos for chromothripsis tumors, cisplatin or BGB combos (AID 1671452); conditions: LFS_MB_1R medulloblastoma cells, stronger effect = higher value;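 note: cells exposed for 96 hours before readout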
[2] = CRL2098 osteosarcoma cell growth inhibition, synergistic combos for chromothripsis tumors, BGB or cisplatin IC20 combos (AID 1671454); conditions: CRL2098 osteosarcoma cells, drug combinations, stronger effect = higher value;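 note: cells exposed for 96 h before readout; 0% = vehicle DMSO and 100% = killing by high DMSO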
[3] = HD-MB03 medulloblastoma cell growth inhibition, synergistic combos for chromothripsis tumors, BGB or cisplatin IC20 combos (AID 1671455; in the data active = inhibition above about 83%;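 note: 0% = vehicle DMSO and 100% = high DMSO as cytotoxic control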); conditions: HD-MB03 medulloblastoma cells, stronger effect = higher value
[4] = UWB1.289 ovarian carcinoma cell growth inhibition, synergistic combos for chromothripsis tumors, BGB or cisplatin combos (AID 1671456); conditions: UWB1.289 ovarian carcinoma cells, stronger effect = higher value;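 note: cells exposed to compound for four days; 0% = vehicle DMSO and 100% = killing by high DMSO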
[5] = LFS_MB_2R medulloblastoma cell growth inhibition, synergistic combos for chromothripsis tumors, cisplatin combos (AID 1671457); conditions: LFS_MB_2R medulloblastoma cells, stronger effect = higher value;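 note: cells exposed to compound for four days before readout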
[6] = UWB1.289_BRCA1 ovarian cancer growth, cell-based, BGB or cisplatin combinations (AID 1671459); conditions: UWB1.289 BRCA1 ovarian carcinoma, drug combinations, stronger effect = higher value
[7] = human astrocyte viability loss, single and combined drugs, cytotoxicity control for chromothriptic childhood tumor combination screen, cell-based, BGB or cisplatin IC20 combos (AID 1671460); conditions: Human astrocytes, drug combinations, stronger effect = higher value;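 note: cells exposed to compounds for 96 hours before viability readout; 0% = vehicle and 100% = killing control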
[8] = kinase inhibitors against Plasmodium liver-stage infection, cell-based, known kinase inhibitor set, luminescence, hepatoma host viability (AID 624392; call rule not given here;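 note: infected cells incubated roughly two days before readout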); conditions: Plasmodium liver stage in hepatoma cells, luciferase luminescence, concentration not given here; liver cell % of control: measured here: host liver cell viability; parasite % of control: stronger effect = lower value
[9] = viability rescue of complex I mutant cybrids, primary screen, cell-based, galactose medium, ATP luminescence (AID 1645843;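 active = z-score of at least 1.8 in each of two replicates, scored against plate mean and spread of sample wells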;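 note: positive z means more ATP and so rescue of galactose-driven cybrid death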); conditions: complex I mutant cybrid cells, 72 h, stronger effect = higher value
[10] = hESC survival regulators, cell-based (AID 493140; call rule not given here;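 note: cells exposed to compounds for four days before counting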); conditions: human embryonic stem cell survival screen; stronger effect = higher value
[11] = liver-stage malaria parasite growth inhibition, primary screen, cell-based, HepG2, luciferase luminescence, HepG2 viability (AID 624349; in the data active = parasite load remaining mostly below about 12%, no sharp cut-off; inactive = mostly above about 10%;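 note: 100% = mean of DMSO negative control wells on the same plate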); conditions: P. berghei liver stage in HepG2, luciferase luminescence, concentration not given here; parasite load remaining: stronger effect = lower value; viability: measured here: HepG2 viability without parasites
[12] = measured here: combination with BGB IC40, at 0.05 µM
[13] = measured here: combination with cisplatin, at 0.5 µM
[14] = measured here: combination with cisplatin, at 5 µM
[15] = measured here: combination with BGB at IC20, at 0.5 µM
[16] = measured here: combination with cisplatin at IC20, at 0.5 µM
[17] = measured here: combo with BGB at IC20, at 0.5 µM
[18] = measured here: combo with cisplatin at IC20, at 0.5 µM
[19] = measured here: inhibition with BGB combination, at 0.05 µM
[20] = measured here: inhibition with cisplatin combination, at 0.05 µM
[21] = BGB combination, concentration series, at 5 µM
[22] = cisplatin combination, concentration series, at 5 µM
[23] = measured here: combo with BGB IC20, at 0.5 µM
[24] = measured here: combo with cisplatin IC20, at 0.5 µM

C[C@]1(c2nc3c(C(N)=O)cccc3[nH]2)CCCN1
inhibition ([1]; at 0.5 µM): -23.5% (inactive) and -13.6% (inactive)
inhibition [1, 12]: -41.9% and -23.5%
inhibition [1, 13]: -45.7% and 4.68%
inhibition [1, 14]: -38.3% and -18.5%
inhibition ([2]; at 0.5 µM): -49.8% (inactive) and -59.1% (inactive)
inhibition [2, 15]: -12.1% and -70.3%
inhibition [2, 16]: -110% and -65.8%
inhibition ([3]; at 0.5 µM): -8.8% (inactive) and -9.57% (inactive)
inhibition [3, 17]: -16.2% and -2.73%
inhibition [3, 18]: -3.64% and -17.6%
inhibition ([4]; at 0.5 µM): -9.31% (inactive) and 2.13% (inactive)
inhibition [4, 19]: -8.28% and -17%
inhibition [4, 20]: -23.7% and -11.7%
inhibition ([5]; at 0.5 µM): -25% (inactive) and -15.4% (inactive)
inhibition [5, 13]: -36.7% and -21.6%
inhibition [5, 14]: -29.1% and -120%
inhibition [6, 21]: 10.2% and -0.186%
inhibition ([6]; at 0.5 µM): -7.22% (inactive) and -0.79% (inactive)
inhibition [6, 22]: -4.84% and 4.22%
inhibition ([7]; at 0.5 µM): 9.85% (inactive) and -2.9% (inactive)
inhibition [7, 23]: -1.53% and -5.78%
inhibition [7, 24]: 9.8% and -13.1%

O=C(O)c1ccc2c(c1)nc(Nc1cccc(Cl)c1)c1ccncc12
liver cell % of control [8]: 84.7% and 84.9% and 89.8%
parasite % of control [8]: 247% (inactive) and 142% (inactive) and 94.6% (inactive)

Cc1ccc2nc(NCCN)c3ncc(C)n3c2c1
inhibition ([1]; at 0.5 µM): 1.37% (inactive)
inhibition [1, 12]: -13.1%
inhibition [1, 13]: -5.04%
inhibition [1, 14]: 83.6%
inhibition ([2]; at 0.5 µM): -21.4% (inactive)
inhibition [2, 15]: 13.8%
inhibition [2, 16]: -60.3%
inhibition ([3]; at 0.5 µM): -5.33% (inactive)
inhibition [3, 17]: -7.44%
inhibition [3, 18]: -1.09%
inhibition ([4]; at 0.5 µM): -4.12% (inactive)
inhibition [4, 19]: -17.4%
inhibition [4, 20]: -11.7%
inhibition ([5]; at 0.5 µM): -14.5% (inactive)
inhibition [5, 13]: -10.3%
inhibition [5, 14]: 15.9%
inhibition [6, 21]: 91.7%
inhibition ([6]; at 0.5 µM): 1.55% (inactive)
inhibition [6, 22]: 76.1%
inhibition ([7]; at 0.5 µM): -0.35% (inactive)
inhibition [7, 23]: 0.763%
inhibition [7, 24]: 2.83%

CCCCCCCCCCCC(CC1OC(=O)C1CCCCCC)OC(=O)C(CC(C)C)NC=O (stereo not drawn)
z-score [9]: -1.84 (inactive)

CS(=O)(=O)c1ccc(C(=O)Nc2ccc(Cl)c(-c3ccccn3)c2)c(Cl)c1
z-score [9]: 0.355 (inactive)

Nc1ccccc1NC(=O)c1ccc(CNc2nccc(-c3cccnc3)n2)cc1
inhibition ([1]; at 0.5 µM): 42.2% (inactive)
inhibition [1, 12]: -27.8%
inhibition [1, 13]: 50.9%
inhibition [1, 14]: 96.3%
inhibition ([2]; at 0.5 µM): -11.6% (inactive)
inhibition [2, 15]: -25.1%
inhibition [2, 16]: 19.9%
inhibition ([3]; at 0.5 µM): 40.8% (inactive)
inhibition [3, 17]: 31.4%
inhibition [3, 18]: 76.7%
inhibition ([4]; at 0.5 µM): 27.8% (inactive)
inhibition [4, 19]: -18.3%
inhibition [4, 20]: -16.7%
inhibition ([5]; at 0.5 µM): 36.6% (inactive)
inhibition [5, 13]: 45.3%
inhibition [5, 14]: 98.8%
inhibition [6, 21]: 114%
inhibition ([6]; at 0.5 µM): 29.1% (inactive)
inhibition [6, 22]: 120%
inhibition ([7]; at 0.5 µM): 24.5% (inactive)
inhibition [7, 23]: 21.7%
inhibition [7, 24]: 17.1%

CN(C(Cc1ccc(OS(=O)(=O)c2cccc3cnccc23)cc1)C(=O)N1CCN(c2ccccc2)CC1)S(=O)(=O)c1cccc2cnccc12 (stereo not drawn)
survival [10]: 94.6 (inactive)

O=C(Nc1cc(Cl)cc2c1[nH]c1cnccc12)c1cccnc1
parasite load remaining [11]: 33.8% (inactive)
viability [11]: 87.1%
